# From PubChem BioAssay (NCATS)
# Several values for one entry are separate records, joined by “and”; a condition that tells them apart may be missing. Identical values can stand only once. Results filed as inconclusive are left out. Entries that show only a call come without a potency. Activity calls are given as the source filed them. Unless noted, calls come from the whole dose curve.
# Columns and labels:
# [1] = target: Bile acid receptor (Homo sapiens) (UniProt Q96RI1); assay: qHTS assay for small molecule antagonists of farnesoid X receptor signaling (AID 588526); note: potency is the fitted concentration of half-maximal effect
# Bile acid receptor (Homo sapiens), sequence (Q96RI1 whole entry, looked up): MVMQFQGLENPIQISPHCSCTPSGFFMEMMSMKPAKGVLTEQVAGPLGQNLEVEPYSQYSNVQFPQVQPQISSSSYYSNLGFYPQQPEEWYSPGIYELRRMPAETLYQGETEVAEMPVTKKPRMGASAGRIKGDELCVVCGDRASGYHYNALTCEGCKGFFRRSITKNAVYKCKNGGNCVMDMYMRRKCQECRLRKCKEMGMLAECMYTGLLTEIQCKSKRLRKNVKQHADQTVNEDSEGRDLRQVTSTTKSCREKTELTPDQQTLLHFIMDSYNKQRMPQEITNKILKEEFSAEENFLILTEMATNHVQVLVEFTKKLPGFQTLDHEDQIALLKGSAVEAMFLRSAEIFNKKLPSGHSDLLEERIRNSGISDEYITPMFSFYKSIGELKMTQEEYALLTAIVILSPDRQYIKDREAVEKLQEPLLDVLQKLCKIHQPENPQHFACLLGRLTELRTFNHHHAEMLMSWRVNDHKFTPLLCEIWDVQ
# In short: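 Concentration-response titrations were fitted to the Hill equation for half-maximal inhibition and maximal response, with data normalised to 50 uM chenodeoxycholic acid and DMSO control wells. Cells: FXR-UAS-bla HEK293T, dialyzed FBS.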
# [2] = qHTS assay for small molecule antagonists of peroxisome proliferator-activated receptor delta signaling (AID 588535; active = well fitted inhibition curve with a large enough effect in the signal ratio, with a control signal flat, not every such curve was filed as active; the % refers to the signal ratio; note: potency is the fitted concentration of half-maximal effect;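 for max response: cells co-treated with a PPAR-delta agonist as stimulator during compound exposure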); conditions: HEK293T PPARd-UAS-bla, beta-lactamase FRET ratio, 18 h; 460 nm channel
# In short: (§1)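 GeneBLAzer PPAR-delta-UAS-bla HEK293T cells in medium with 2% charcoal/dextran FBS were preincubated 5 hrs at 37 C, then given compounds, incubated 18 hrs at 37 C, and read by CCF4 beta-lactamase fluorescence; IC50 from Hill fits.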
# [3] = target: Peroxisome proliferator-activated receptor delta (Homo sapiens) (UniProt Q03181); assay: as above
# Peroxisome proliferator-activated receptor delta (Homo sapiens), sequence (Q03181 whole entry, looked up): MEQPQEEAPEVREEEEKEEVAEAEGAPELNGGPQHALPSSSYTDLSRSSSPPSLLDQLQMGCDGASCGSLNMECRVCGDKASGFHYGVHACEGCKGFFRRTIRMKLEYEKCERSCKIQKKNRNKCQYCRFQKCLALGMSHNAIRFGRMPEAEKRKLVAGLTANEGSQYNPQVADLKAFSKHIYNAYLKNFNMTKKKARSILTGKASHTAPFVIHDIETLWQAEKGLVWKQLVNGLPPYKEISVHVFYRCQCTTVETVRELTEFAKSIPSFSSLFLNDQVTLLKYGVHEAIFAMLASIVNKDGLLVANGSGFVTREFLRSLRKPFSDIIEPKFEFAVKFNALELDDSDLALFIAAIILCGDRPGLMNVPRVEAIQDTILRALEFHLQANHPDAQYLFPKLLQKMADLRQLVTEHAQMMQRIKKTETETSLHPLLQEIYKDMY
# In short: as §1
# [4] = target: Vitamin D3 receptor (Homo sapiens) (UniProt P11473); assay: qHTS assay for small molecule antagonists of vitamin D receptor signaling (AID 588541); note: potency is the fitted concentration of half-maximal effect
# Vitamin D3 receptor (Homo sapiens), sequence (P11473 whole entry, looked up): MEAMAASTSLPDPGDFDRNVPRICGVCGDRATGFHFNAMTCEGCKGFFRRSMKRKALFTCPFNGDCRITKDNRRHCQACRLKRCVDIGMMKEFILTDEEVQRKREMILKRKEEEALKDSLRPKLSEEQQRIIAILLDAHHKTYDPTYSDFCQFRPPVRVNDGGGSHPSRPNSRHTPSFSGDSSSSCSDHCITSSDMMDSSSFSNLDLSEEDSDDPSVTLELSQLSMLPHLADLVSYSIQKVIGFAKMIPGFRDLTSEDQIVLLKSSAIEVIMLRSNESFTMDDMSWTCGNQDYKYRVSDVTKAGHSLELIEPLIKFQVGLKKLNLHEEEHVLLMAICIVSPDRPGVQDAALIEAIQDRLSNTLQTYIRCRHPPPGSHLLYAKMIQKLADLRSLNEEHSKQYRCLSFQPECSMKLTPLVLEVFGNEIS
# In short: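 VDR-UAS-bla HEK293T cells (2000/well, 2% charcoal-stripped FBS) were treated with titrated compounds plus 1-alpha,25-dihydroxyvitamin D3 (50 nM or 3 nM final) for 16 h at 37 C. CCF4 beta-lactamase fluorescence was read; Hill fits gave IC50.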
# [5] = qHTS assay for small molecule agonists of the antioxidant response element (ARE) signaling pathway (AID 651741; active = well fitted activation curve with a large enough effect in the signal ratio; the % refers to the signal ratio; note: potency is the fitted concentration of half-maximal effect)
# In short: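 ARE-bla HepG2 cells (beta-lactamase reporter under ARE control) were plated at 2,000 cells/well, preincubated 5 h at 37 C/5% CO2, then treated with DMSO-dissolved compounds for 16 h at 37 C; LiveBLAzer B/G FRET substrate added, fluorescence read after 2 h at room temperature.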
# [6] = target: Androgen receptor (Homo sapiens) (UniProt P10275); assay: qHTS assay for small molecule agonists of androgen receptor signaling (AID 588515; active = well fitted curve in the direction sought with a large enough effect in the signal ratio, with a control signal flat; the % refers to the signal ratio; note: potency is the fitted concentration of half-maximal effect); conditions: AR-UAS-bla HEK293, beta-lactamase ratio, agonist 16 h; activation: stronger effect = higher value
# Androgen receptor (Homo sapiens), sequence (P10275 whole entry, looked up): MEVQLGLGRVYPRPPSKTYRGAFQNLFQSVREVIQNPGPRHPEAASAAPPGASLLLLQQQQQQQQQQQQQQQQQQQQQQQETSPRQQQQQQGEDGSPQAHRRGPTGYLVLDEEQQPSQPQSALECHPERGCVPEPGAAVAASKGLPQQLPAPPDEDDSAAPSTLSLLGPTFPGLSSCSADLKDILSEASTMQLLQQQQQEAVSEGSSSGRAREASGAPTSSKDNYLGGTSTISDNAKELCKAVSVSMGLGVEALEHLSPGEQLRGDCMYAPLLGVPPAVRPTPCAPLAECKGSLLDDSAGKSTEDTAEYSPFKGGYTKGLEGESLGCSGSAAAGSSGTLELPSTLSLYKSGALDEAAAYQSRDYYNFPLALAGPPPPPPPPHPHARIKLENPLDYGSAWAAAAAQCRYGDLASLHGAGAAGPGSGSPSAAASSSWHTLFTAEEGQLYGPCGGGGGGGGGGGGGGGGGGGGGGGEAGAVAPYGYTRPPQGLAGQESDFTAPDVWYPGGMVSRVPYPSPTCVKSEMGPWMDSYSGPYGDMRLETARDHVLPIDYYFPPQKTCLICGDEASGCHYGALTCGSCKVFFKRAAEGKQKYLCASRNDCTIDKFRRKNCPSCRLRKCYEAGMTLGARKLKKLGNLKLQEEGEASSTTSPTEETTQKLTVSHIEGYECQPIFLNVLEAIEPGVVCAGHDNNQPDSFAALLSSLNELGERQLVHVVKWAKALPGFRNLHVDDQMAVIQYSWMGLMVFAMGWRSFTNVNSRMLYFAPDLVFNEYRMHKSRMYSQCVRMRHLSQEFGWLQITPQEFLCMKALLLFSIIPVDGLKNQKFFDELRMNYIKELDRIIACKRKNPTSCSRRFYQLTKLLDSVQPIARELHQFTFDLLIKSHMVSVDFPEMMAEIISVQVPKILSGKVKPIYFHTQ
# In short: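 EC50 and efficacy came from Hill fits of titrations (up to 92 uM) normalized to 30 nM R1881 as 100% and DMSO as 0%. Compound exposure was 16 h at 37 C on AR-UAS-bla HEK293 cells, with a 405/460/530 nm CCF4 fluorescence read.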
# [7] = target: Androgen receptor (Homo sapiens) (UniProt P10275); assay: qHTS assay for small molecule antagonists of androgen receptor signaling (AID 588516; active = well fitted curve in the direction sought with a large enough effect in the signal ratio, with a control signal flat, not every such curve was filed as active; the % refers to the signal ratio)
# In short: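 Cells were plated and incubated 5 h, compounds added in titration, then R1881 (10 nM final) as agonist. After 16 h at 37 C, CCF4 substrate was loaded for 2 h at room temperature and fluorescence measured.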
# [8] = target: Glucocorticoid receptor (Homo sapiens) (UniProt P04150); assay: qHTS assay for small molecule agonists of glucocorticoid receptor signaling (AID 588532; active = well fitted curve in the direction sought with a large enough effect in the signal ratio, with a control signal flat; the % refers to the signal ratio); conditions: HeLa MMTV-bla, beta-lactamase ratio, agonist, 18 h; stronger effect = higher value; percent of dexamethasone control, DMSO zero
# Glucocorticoid receptor (Homo sapiens), sequence (P04150 whole entry, looked up): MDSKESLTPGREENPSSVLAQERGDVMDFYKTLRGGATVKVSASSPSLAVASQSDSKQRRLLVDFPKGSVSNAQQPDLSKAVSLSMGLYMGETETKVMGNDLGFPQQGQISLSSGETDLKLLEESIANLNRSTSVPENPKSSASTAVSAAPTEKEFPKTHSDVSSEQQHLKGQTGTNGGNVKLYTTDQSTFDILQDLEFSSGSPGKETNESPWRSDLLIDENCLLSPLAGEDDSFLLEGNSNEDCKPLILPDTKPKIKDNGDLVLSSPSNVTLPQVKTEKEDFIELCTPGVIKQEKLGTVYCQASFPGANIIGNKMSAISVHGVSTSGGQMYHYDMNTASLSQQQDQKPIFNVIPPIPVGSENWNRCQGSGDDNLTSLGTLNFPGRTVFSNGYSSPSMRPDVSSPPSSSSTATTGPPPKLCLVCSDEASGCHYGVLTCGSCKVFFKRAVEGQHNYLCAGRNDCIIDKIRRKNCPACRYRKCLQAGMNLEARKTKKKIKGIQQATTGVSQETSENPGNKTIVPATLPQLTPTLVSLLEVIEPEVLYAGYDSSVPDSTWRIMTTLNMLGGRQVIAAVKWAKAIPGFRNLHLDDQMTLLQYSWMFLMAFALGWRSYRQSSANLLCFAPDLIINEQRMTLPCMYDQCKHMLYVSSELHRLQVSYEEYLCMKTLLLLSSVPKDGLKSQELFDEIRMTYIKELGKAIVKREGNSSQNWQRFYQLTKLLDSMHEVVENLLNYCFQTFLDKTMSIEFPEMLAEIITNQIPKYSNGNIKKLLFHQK
# In short: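 Stimulation of a glucocorticoid response element-driven beta-lactamase gene was measured in HeLa cells. Responses were scaled between DMSO basal and 0.1 uM dexamethasone, then fitted for half-maximal stimulation.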
# [9] = target: Glucocorticoid receptor (Homo sapiens) (UniProt P04150); assay: qHTS assay for small molecule antagonists of glucocorticoid receptor signaling (AID 588533; active = well fitted inhibition curve with a large enough effect in the signal ratio, with a control signal flat, not every such curve was filed as active; the % refers to the signal ratio;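 note: cells stimulated with 2 nM dexamethasone as agonist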)
# In short: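 Antagonist-mode qHTS: compound titrations added to GRE-bla HeLa cells, then dexamethasone 2 nM final; 18 h, 37 C. CCF4 FRET fluorescence normalized to dexamethasone and DMSO; IC50 from Hill fit.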
# [10] = target: Estrogen receptor (Homo sapiens) (UniProt P03372); assay: qHTS assay for small molecule agonists of estrogen receptor alpha signaling (AID 588514); note: nearly all actives have a fitted effect of over 70% in size; note: potency is the fitted concentration of half-maximal effect
# Estrogen receptor (Homo sapiens), sequence (P03372 whole entry, looked up): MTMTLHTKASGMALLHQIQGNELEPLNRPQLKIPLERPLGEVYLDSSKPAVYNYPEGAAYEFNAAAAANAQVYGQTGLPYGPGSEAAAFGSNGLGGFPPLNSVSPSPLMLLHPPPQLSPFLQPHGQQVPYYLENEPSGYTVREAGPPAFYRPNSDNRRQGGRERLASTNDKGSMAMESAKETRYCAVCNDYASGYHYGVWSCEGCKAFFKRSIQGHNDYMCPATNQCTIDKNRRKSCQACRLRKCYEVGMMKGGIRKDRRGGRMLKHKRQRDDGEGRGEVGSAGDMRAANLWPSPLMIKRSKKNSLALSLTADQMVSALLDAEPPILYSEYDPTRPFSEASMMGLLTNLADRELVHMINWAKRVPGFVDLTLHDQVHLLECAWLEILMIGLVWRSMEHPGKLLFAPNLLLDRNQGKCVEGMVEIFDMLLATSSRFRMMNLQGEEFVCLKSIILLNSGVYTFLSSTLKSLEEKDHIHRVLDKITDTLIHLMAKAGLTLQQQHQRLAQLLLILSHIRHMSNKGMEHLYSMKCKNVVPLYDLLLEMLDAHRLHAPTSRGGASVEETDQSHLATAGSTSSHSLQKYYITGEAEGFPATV
# In short: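 Reporter-gene assay. […] controls beta-lactamase in HEK 293 GripTite cells; after 18 hrs with compound, CCF4 substrate is added for 2 hrs and fluorescence is read.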
SMILES,Potency [1],max response [2],Potency [3],Potency [4],Potency [5],activation [6],outcome [7],activation [8],Potency [9],Potency [10],Potency [6]
C=CC(=O)OCC[N+](C)(C)C,inactive,35.3%,inactive,inactive,inactive,–,–,–,–,–,–
OCCC(F)(F)C(F)(F)C(F)(F)C(F)(F)C(F)(F)C(F)(F)C(F)(F)C(F)(F)F,–,-9.21%,inactive,inactive,inactive,13.8% (inactive),inactive,–,–,–,–
C[N+](C)(C)CC(O)CCl (configuration not stated),–,1.91%,inactive,inactive,–,–,–,-7.46% (inactive),inactive,–,–
CCOC(=O)c1ccccc1C,–,–,–,–,inactive,–,–,10.9% (inactive),inactive,–,–
CC(=O)Nc1ccc(N=Nc2cc(C)ccc2O)cc1,–,14%,inactive,–,17.2 µM (active),-4.42% (inactive),inactive,-3.33% (inactive),inactive,inactive,–
O=S(=O)(O)c1cc(S(=O)(=O)O)c2c(N=Nc3ccccc3)c(O)ccc2c1,–,-19.3%,inactive,inactive,inactive,–,–,–,inactive,–,–
CC(C)=CCC[C@@H](C)[C@H]1CC[C@@]2(C)C3=C(CC[C@]12C)[C@@]1(C)CC[C@H](O)C(C)(C)[C@@H]1CC3,inactive,37.7%,inactive,inactive,inactive,6.85% (inactive),–,8.87% (inactive),inactive,inactive,–
CCCN(CCC)c1c([N+](=O)[O-])cc(C(F)(F)F)c(N)c1[N+](=O)[O-],inactive,–,–,–,–,–,–,-4.44% (inactive),–,inactive,–
Nc1ccc(N)c2c1C(=O)c1c(N)ccc(N)c1C2=O,inactive,–,–,–,27.3 µM (active),5.62% (inactive),inactive,0.353% (inactive),inactive,inactive,–
CO/N=C1\C[C@]2(C[C@@H]3C[C@@H](C/C=C(\C)C[C@@H](C)/C=C/C=C4\CO[C@@H]5[C@H](O)C(C)=C[C@@H](C(=O)O3)[C@]45O)O2)O[C@H](/C(C)=C/C(C)C)[C@H]1C,–,–,–,17.8 µM (active),–,–,–,–,–,–,–
O=C(O)CN(CCCN(CC(=O)O)CC(=O)O)CC(=O)O,–,-69.3%,14.1 µM (active),–,–,-11.6% (inactive),–,16.2% (inactive),–,8.91 µM (active),–
O=C(O)CN(CCO)CCN(CC(=O)O)CC(=O)O,inactive,6.54%,inactive,–,inactive,3.88% (inactive),inactive,-10.4% (inactive),inactive,inactive,–
O=[N+]([O-])C(CO)(CO)CO,–,26.9%,inactive,inactive,–,–,–,–,–,–,–
O=c1[nH]sc2ccccc12,44.7 µM (active),–,–,–,27.3 µM (active),–,–,-3.87% (inactive),–,inactive,–
COc1ccccc1NC(=O)CC(C)=O,–,49.4%,inactive,inactive,inactive,–,–,–,–,–,–
CCCCCCCC(=O)Oc1c(Br)cc(C#N)cc1Br,inactive,–,–,inactive,61.1 µM (active),–,–,–,inactive,inactive,–
CCCCCCCCCCCCCC(=O)OC,–,-19.8%,inactive,inactive,–,9.07% (inactive),inactive,-4.01% (inactive),inactive,inactive,–
CC(C)CCCCCOC(=O)CS,–,–,–,–,inactive,–,–,5.28% (inactive),inactive,–,–
CN(C)c1nc(=O)n(C2CCC(O)CC2)c(=O)n1C (configuration not stated),inactive,20.4%,inactive,inactive,inactive,6.02% (inactive),inactive,6.12% (inactive),inactive,inactive,–
CCOC(=O)C(C)Oc1ccc(Oc2cnc3cc(Cl)ccc3n2)cc1 (configuration not stated),inactive,–,–,–,–,–,–,-6.64% (inactive),–,inactive,–
COc1nc(C)nc(NC(=O)NS(=O)(=O)c2ccccc2OCCCl)n1,inactive,-8.8%,inactive,–,–,–,–,-18.5% (inactive),inactive,inactive,–
CCO[Si](CCC#N)(OCC)OCC,inactive,–,–,–,inactive,–,–,2.23% (inactive),inactive,inactive,–
CN=C(N)NCC1CCOC1 (configuration not stated),–,42%,inactive,inactive,21.7 µM (active),2.67% (inactive),–,-0.0864% (inactive) and -2.61% (inactive),inactive,inactive,–

SMILES,Potency [1],max response [2],Potency [3],Potency [4],Potency [5],activation [6],outcome [7],activation [8],Potency [9],Potency [10],Potency [6]
CCCCCCCC/C=C\CCCCCCCCCCCCC,inactive,20.5%,inactive,inactive,inactive,5.8% (inactive),inactive,-8.32% (inactive),inactive,inactive,–
C[C@]12CCC(=O)C=C1CC[C@@H]1[C@@H]2[C@@H](O)C[C@]2(C=O)[C@@H](C(=O)CO)CC[C@@H]12,inactive,–,–,–,inactive,–,–,–,–,inactive,15.8 µM (active)
Cc1ccc(N=Nc2c(O)ccc3ccccc23)c([N+](=O)[O-])c1,inactive,39.9%,inactive,inactive,24.3 µM (active),8.82% (inactive),inactive,-1.07% (inactive),inactive,inactive,–
C=CC(=O)NC(C)(C)CS(=O)(=O)O,–,15.1% and -58.6%,inactive,inactive,inactive,–,–,–,–,–,–
CC1(C)[C@@H]([C@@H](Br)C(Br)(Br)Br)[C@H]1C(=O)O[C@H](C#N)c1cccc(Oc2ccccc2)c1,–,–,–,–,21.7 µM (active),-17.3% (inactive),–,-6.04% (inactive),inactive,inactive,–
O=S(c1ccc(Cl)cc1)c1cc(Cl)c(Cl)cc1Cl (configuration not stated),–,14.8%,inactive,–,54.5 µM (active),-11.5% (inactive),–,1.68% (inactive),–,inactive,–
Cc1ccc(Cl)cc1Cl,–,–,–,inactive,inactive,–,–,-2.65% (inactive),inactive,–,–
O=C(O)C(c1ccc(Cl)cc1)c1ccc(Cl)cc1,–,-10.8%,inactive,inactive,–,–,–,–,–,–,–
CCCCCc1ccc(N)cc1,–,19.2%,inactive,inactive,inactive,–,–,–,–,–,–
CCc1c(C(=O)O)c(=O)cnn1-c1ccc(Cl)cc1,inactive,48.3%,inactive,inactive,inactive,–,–,–,inactive,inactive,–
CC1COCc2cc3c(cc21)C(C)(C)C(C)C3(C)C (configuration not stated),inactive,-16.1%,inactive,inactive,inactive,12.8% (inactive),inactive,13.9% (inactive),inactive,11.2 µM (active),–
Cl[Si](Cl)(Cl)c1ccccc1,–,13.6%,inactive,inactive,inactive,7.73% (inactive),inactive,5.43% (inactive),–,inactive,–
C=C(C)C(=O)OCCC[Si](OC)(OC)OC,–,51.6%,inactive,–,inactive,–,–,–,inactive,–,–
FC(F)(F)c1ccc(Cl)c(Cl)c1,–,40.3%,inactive,–,–,6.47% (inactive),inactive,-1.21% (inactive),inactive,inactive,–
CN(C)Cc1cc(CN(C)C)c(O)c(CN(C)C)c1,inactive,–,–,–,inactive,-17.5% (inactive),inactive,–,inactive,inactive,–
CC(C)OB(OC(C)C)OC(C)C,–,–,–,inactive,inactive,–,–,–,inactive,–,–
CCCCCCCCCC[N+](C)(C)Cc1ccccc1,–,–,–,–,–,-12.2% (inactive),–,-4.12% (inactive),inactive,1.12 µM (active),–
CC(=O)CC(=O)Nc1ccc(C)cc1C,inactive,–,–,–,inactive,7% (inactive),inactive,7.78% (inactive),inactive,–,–
C=C[Si](C)(C)O[Si](C)(C)C=C,–,–,–,inactive,inactive,–,–,–,inactive,inactive,–
CSc1ccc(Cl)cc1,inactive,24.7%,inactive,–,inactive,-7.93% (inactive),inactive,-2.12% (inactive),inactive,–,–
CCCCC/C=C\C/C=C\CCCCCCCC(=O)OC,–,10.1%,inactive,–,–,–,–,–,–,inactive,–
CO[Si](OC)(OC)c1ccccc1,–,44.5%,inactive,inactive,–,–,–,-5.49% (inactive),inactive,inactive,–
CC/C=C/CCCCCCCCCCOC(C)=O,–,25.9%,inactive,–,inactive,–,–,2.34% (inactive),inactive,inactive,–
